# A selection: hits, their analogues and other compounds. The true share with any hit is near 2.5%.
# Pol iota inh: inhibitors of human DNA polymerase iota. Pol iota fluorescent replication assay, 10 min. AID 588590. Potency, µM (series often up to 115 µM), for inactives: top-dose activity, negative = inhibition, usual class: inhibitors. 390,000 tested, 1% active
#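 Pol iota at 10 nM preincubated 15 min with compounds at room temperature; reaction started with fluorescent substrate, 50 nM final. Fluorescence read kinetically at 0 and 10 min; buffer-only wells as negative control.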
# Pol kappa inh: blocks human DNA polymerase kappa activity | Q9UBT6 | purified Pol kappa, fluorescent DNA synthesis assay, 10 min | Potency, µM (highest dose often 107 µM), inactives show at the highest dose activity, negative = inhibition, most hits filed as inhibitors | 400,000 tested, 0.53% active; further: on the % scale 0 is the no-effect control and ±100 the full control effect
#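 Kinetic fluorescence readout at 0 and 10 min followed reaction start with substrate at 50 nM final. Beforehand, enzyme (10 nM Pol kappa) stood 15 min with compound at room temperature; buffer-only wells were negative controls.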
# WRN helicase inh: inhibitors of human WRN helicase; Q14191; WRN helicase unwinding, fluorescent forked duplex, kinetic; Potency, µM (doses to about 114 µM), inactives show at the highest dose activity change, negative = inhibition, actives largely listed as inhibitors; 360,000 tested, 0.46% active; further: on the % scale 0 is the no-effect control and ±100 the full control effect; nearly all actives have a fitted effect of over 55% in size
#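 Kinetic fluorescence helicase assay: unwinding of a quenched forked DNA duplex (100 nM final) with 2 mM ATP final raises red fluorescence (525/598 nm). Compounds sat 15 min at room temperature with 20 nM WRN beforehand.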
# L3MBTL1 inh: L3MBTL1 (human) inhibition; Q9Y468; AlphaScreen L3MBTL1–H3K9me1 peptide binding; Potency, µM (highest dose often 57.1 µM), inactives show at the top dose activity, negative = inhibition, usual class: inhibitors; 230,000 tested, 0.66% active; AID 485360; further: on the % scale 0 is the no-effect control and ±100 the full control effect; nearly all actives have a fitted effect of over 60% in size
#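 AlphaScreen assay: L3MBTL1 (50 nM final) was preincubated 30 min at room temperature with biotinylated H3(1-15)K9me1 peptide (75 nM final), then 30 min with library compounds; streptavidin donor and nickel chelate acceptor beads (10 ug/mL final) added, 30 min dark.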
# POLB inh: DNA polymerase beta (human) inhibition; P06746; Pol beta primer extension/strand displacement, fluorescence kinetic; Potency, µM (highest dose often 114 µM), for inactives: at the highest dose activity change, negative = inhibition, actives largely listed as inhibitors; 340,000 tested, 1.3% active; further: on the % scale 0 is the no-effect control and ±100 the full control effect
#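 Pol beta (10 nM) was preincubated with compound for 15 min at room temperature. The reaction was then started with 50 nM substrate and read immediately and after a further 10 min at room temperature.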
# POLH inh: DNA polymerase eta (human) inhibition; Q9Y253; 390,000 tested, 1.2% active; recombinant Pol eta, fluorescent DNA replication assay; Potency, µM (top dose mostly 114 µM), for the others: at the highest dose activity change, negative = inhibition, actives largely listed as inhibitors; AID 588591; further: on the % scale 0 is the no-effect control and ±100 the full control effect
# Target sequence (Q9Y253 whole entry, looked up): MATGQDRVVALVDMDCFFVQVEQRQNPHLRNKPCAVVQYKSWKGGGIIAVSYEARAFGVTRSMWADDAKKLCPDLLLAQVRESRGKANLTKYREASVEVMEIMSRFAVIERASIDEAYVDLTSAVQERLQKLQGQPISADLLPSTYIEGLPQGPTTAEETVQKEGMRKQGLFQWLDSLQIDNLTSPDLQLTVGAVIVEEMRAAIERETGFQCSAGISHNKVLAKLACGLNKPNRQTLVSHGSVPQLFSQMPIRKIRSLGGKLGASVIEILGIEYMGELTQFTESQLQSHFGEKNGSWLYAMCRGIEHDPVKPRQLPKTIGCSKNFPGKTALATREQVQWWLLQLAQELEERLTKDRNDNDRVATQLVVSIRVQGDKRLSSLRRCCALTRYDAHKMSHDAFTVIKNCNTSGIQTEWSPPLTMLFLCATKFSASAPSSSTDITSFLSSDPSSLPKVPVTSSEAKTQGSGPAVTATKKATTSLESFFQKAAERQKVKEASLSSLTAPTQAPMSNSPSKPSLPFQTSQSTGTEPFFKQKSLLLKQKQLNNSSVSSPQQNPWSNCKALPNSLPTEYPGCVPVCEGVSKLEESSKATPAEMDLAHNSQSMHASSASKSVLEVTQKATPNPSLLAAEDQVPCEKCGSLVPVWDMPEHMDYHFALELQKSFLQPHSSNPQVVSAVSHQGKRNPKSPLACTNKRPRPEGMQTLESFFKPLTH
#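 Pol eta at 10 nM preincubated with compounds 15 min at room temperature; reaction started with fluorescent substrate (50 nM final) and read kinetically at 0 and 10 min.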
# Starred values were filed as active, the others as inactive; ? = inconclusive; . = no result shown; [ ] = dose if it differs, or a comment. The call rests on the fitted dose curve; in most records, active means well fitted curve in the direction sought with a large enough effect; inconclusive means small, poorly fitted or top-dose-only effect, or another doubt; inactive means no such curve, though single readings can be large; an effect the other way counts as inactive or inconclusive. Potency means the concentration at half of the fitted maximal effect.
SMILES,Pol iota inh,Pol kappa inh,WRN helicase inh,L3MBTL1 inh,POLB inh,POLH inh
COc1cc(C(=O)NCC(c2ccco2)N2CCOCC2)cc(OC)c1OC (stereo not given),18%,-8%,7%,7%,.,1%
Cc1cc(-c2ccc(N=Nc3c(S(=O)(=O)O)cc4cc(S(=O)(=O)O)cc(N)c4c3O)c(C)c2)ccc1N=Nc1c(S(=O)(=O)O)cc2cc(S(=O)(=O)O)cc(N)c2c1O,.,0.89µM*,.,0.2µM*,.,.
COc1ccc(C2=Nn3c(nnc3-c3ccccc3F)SC2)cc1OC1CCCC1,-10%,50µM*,.,-8%,.,-15%
COc1ccc(S(=O)(=O)N2CCN(c3ccccc3F)CC2)cc1-c1noc(C)n1,88%,-17%,.,.,8.9µM*,-14%
O=C(O)C1Cc2ccccc2CN1S(=O)(=O)c1ccccc1 (stereo not given),55%,-8%,-15%[11.6 µM],.,-9%,79µM*
COc1ccc(CNS(=O)(=O)c2cnc(N)nc2)cc1,7%,-1%[60.1 µM],.,.,-1%,-11%
C[C@H](NC(=O)c1ncn2c1C(=O)N[C@@H](C)C2)C(=O)OC(C)(C)C,.,.,3%,.,.,-8%
CN(CC(=O)Nc1cccc(F)c1)C(=O)c1cc2c(s1)CCCCC2,?,-7%,-5%,6%,.,-11%
CCSc1nc2c(c(=O)[nH]1)C(c1ccc(C)cc1)C1=C(CCCC1=O)N2 (stereo not given),47%,3%,9%[57.1 µM],8%,2%,0%
CN(C)c1ccc(CNCCC2CCOC(C)(C)C2)cc1 (stereo not given),.,.,.,.,0%,.
C=CCn1c2ccccc2c(=O)c2cc(C#Cc3ccsc3)ccc21,.,.,.,-4%,5µM*,.
COC(=O)C1CCN(CC(=O)Nc2sc3c(c2C#N)CCC3)CC1,-35%,-1%,-26%,-12%,40µM*,?
COc1ccc(S(=O)(=O)N(CC(=O)O)c2ccccc2)cc1,100µM*,-24%,-8%[57.1 µM],9%,15%,-6%
OCc1ccc(O)c2ncccc12,?,2%,-1%,18µM*,-2%,-12%
COc1cccc(/C=N/Nc2cc(-n3nc(C)cc3-c3ccccc3)ncn2)c1O,?,-21%,-21%[57.1 µM],-4%,5%,-21%
CC(=O)Nc1sc(C)c(C)c1C(=O)OCC(=O)N(C)c1c(N)n(Cc2ccccc2)c(=O)[nH]c1=O,21%,-16%,-2%,4%,.,-14%
O=C(Nc1nnc(SCc2ccccn2)s1)C1CC(=O)N(c2ccc(F)cc2)C1 (stereo not given),?,-12%,?,.,?,25µM*
Cc1cccc(OCCCCn2nnc3sc4c(c3c2=O)CCC(C)C4)c1 (stereo not given),?,-25%,.,.,14µM*,.
CCOC(=O)CNC(=O)Cn1c(C)cc2ccccc2c1=O,29%,-11%,3%,2%,20%,-13%
CCOC(=O)c1c(C)[nH]c(C)c1S(=O)(=O)NCC(=O)NCc1ccccc1Cl,?,-7%,.,.,-7%,-13%
CN1CCN(/N=C/c2ccc(-c3ccc([N+](=O)[O-])cc3Cl)o2)CC1,?,-19%,-2%,?,6%,-18%
Cc1cc2nc(-c3ccc(SCC(=O)NC(C)C)nc3)[nH]c2cc1C,.,.,.,-28%,?,.
Cc1cc(C(=O)Nc2cccc3ccccc23)co1,16%,1%,-8%,.,3%,-7%
O=C(O)CCc1ccc(-c2cccs2)n1CCc1ccccc1,-17%,-11%,-7%,-17%,-1%,-14%
O=c1cc(-c2ccccc2Cl)oc2c(NS(=O)(=O)c3cc(Cl)cc(Cl)c3O)ccc(O)c12,40µM*,?,?,-23%,45µM*,32µM*
Cc1ccccc1CSCc1ccc(C(=O)NCCc2ccccc2)o1,-6%,-13%[60.1 µM],.,.,5%,-13%
